Inhibition data for 1 compound are collected here from ChEMBL document CHEMBL1961873, “Compounds: GSK PKIS; Assays: Nanosyn kinase panel” (2012).

Structures are written as SMILES.

In experiment [1] the target is Sphingosine kinase 1 (Homo sapiens) (UniProt Q9NYA1). The settings on record: at 1 µM.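 Note: mean SPHK1 inhibition value reported from the GSK PKIS kinase panel screen.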
Experiment [2] addresses T1, Sphingosine kinase 2 (Homo sapiens) (UniProt Q9NRA0).
T1 sequence (whole entry): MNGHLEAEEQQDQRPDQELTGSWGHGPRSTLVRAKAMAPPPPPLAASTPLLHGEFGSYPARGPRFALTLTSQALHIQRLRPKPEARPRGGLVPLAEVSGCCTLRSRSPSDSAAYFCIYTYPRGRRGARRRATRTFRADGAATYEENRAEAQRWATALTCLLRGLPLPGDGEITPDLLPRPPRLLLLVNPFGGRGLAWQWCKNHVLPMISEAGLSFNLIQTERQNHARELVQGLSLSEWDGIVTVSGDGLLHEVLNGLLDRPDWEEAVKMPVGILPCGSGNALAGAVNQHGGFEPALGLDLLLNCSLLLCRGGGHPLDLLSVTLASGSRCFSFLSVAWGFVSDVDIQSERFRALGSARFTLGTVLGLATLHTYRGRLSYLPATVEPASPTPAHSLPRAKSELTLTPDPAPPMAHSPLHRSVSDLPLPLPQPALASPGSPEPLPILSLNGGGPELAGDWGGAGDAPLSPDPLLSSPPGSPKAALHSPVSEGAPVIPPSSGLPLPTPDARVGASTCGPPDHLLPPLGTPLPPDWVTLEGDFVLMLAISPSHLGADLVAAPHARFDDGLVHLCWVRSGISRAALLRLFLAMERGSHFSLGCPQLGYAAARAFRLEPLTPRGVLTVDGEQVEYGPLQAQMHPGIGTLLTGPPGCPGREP
The settings on record: at 0.1 µM.

For experiment [3], the target named is T1, Sphingosine kinase 2 (Homo sapiens). The conditions noted are these: at 1 µM.
Experiment [4] deals with Casein kinase II subunit alpha (Homo sapiens) (UniProt P68400). The settings on record: at 0.1 µM.
Chain of Casein kinase II subunit alpha (Homo sapiens) (P68400 whole entry, looked up): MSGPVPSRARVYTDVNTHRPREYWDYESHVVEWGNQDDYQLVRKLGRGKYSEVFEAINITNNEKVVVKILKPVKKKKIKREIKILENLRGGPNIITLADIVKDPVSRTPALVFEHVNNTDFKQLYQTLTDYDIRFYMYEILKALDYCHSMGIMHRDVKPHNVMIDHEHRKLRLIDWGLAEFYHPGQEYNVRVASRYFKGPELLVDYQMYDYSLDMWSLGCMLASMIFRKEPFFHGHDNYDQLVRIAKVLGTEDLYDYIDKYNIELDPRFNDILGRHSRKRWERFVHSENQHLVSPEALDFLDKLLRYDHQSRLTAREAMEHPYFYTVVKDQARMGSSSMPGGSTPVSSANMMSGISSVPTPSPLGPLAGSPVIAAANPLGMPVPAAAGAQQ
Experiment [5] has the same target. The settings on record: at 1 µM.
Experiment [6] has as its target T2, Inhibitor of nuclear factor kappa-B kinase subunit alpha (Homo sapiens) (UniProt O15111).
T2 sequence (whole entry): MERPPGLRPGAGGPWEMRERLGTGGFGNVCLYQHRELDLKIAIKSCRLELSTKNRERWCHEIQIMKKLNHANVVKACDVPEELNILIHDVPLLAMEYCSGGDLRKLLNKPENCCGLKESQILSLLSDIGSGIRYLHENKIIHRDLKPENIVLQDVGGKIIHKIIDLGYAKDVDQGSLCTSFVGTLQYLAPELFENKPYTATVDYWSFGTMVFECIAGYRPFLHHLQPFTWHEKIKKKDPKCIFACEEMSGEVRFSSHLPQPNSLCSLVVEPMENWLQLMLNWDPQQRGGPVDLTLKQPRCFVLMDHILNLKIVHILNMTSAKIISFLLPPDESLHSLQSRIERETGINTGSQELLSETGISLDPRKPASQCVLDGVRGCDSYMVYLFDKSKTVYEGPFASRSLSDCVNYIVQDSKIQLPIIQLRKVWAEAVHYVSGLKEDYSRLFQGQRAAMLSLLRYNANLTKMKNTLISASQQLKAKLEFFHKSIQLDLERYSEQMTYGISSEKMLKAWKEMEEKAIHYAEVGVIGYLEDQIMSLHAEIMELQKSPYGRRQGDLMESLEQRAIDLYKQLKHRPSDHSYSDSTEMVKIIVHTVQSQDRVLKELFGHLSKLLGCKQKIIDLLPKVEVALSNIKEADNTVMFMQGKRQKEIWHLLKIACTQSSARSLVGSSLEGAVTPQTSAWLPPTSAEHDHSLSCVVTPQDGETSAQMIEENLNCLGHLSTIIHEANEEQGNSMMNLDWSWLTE
The settings on record: at 0.1 µM.

The target of experiment [7] is T2, Inhibitor of nuclear factor kappa-B kinase subunit alpha (Homo sapiens). The settings on record: at 1 µM.
Experiment [8] addresses T3, Inhibitor of nuclear factor kappa-B kinase subunit beta (Homo sapiens) (UniProt O14920).
T3 sequence (whole entry): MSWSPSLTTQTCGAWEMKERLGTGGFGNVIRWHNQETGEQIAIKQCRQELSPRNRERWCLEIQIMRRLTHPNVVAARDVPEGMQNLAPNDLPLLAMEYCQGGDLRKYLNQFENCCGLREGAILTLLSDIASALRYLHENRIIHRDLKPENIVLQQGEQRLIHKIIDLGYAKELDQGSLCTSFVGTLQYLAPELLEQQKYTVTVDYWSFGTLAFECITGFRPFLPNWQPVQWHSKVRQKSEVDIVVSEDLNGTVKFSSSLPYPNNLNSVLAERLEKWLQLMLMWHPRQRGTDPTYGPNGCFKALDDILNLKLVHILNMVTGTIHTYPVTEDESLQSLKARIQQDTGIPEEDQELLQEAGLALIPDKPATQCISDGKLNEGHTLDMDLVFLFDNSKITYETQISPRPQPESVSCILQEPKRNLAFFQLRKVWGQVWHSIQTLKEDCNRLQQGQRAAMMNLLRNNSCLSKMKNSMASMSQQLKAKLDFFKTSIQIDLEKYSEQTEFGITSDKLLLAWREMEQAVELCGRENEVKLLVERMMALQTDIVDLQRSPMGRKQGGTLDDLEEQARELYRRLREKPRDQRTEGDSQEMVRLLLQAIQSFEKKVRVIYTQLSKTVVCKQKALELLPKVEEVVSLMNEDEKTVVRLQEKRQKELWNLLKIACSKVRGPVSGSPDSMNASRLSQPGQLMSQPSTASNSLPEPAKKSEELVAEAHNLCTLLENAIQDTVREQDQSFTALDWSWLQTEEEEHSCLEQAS
The settings on record: at 0.1 µM.

Experiment [9] addresses T3, Inhibitor of nuclear factor kappa-B kinase subunit beta (Homo sapiens). The settings on record: at 1 µM.
In experiment [10] the target is T4, Inhibitor of nuclear factor kappa-B kinase subunit epsilon (Homo sapiens) (UniProt Q14164).
T4 sequence (whole entry): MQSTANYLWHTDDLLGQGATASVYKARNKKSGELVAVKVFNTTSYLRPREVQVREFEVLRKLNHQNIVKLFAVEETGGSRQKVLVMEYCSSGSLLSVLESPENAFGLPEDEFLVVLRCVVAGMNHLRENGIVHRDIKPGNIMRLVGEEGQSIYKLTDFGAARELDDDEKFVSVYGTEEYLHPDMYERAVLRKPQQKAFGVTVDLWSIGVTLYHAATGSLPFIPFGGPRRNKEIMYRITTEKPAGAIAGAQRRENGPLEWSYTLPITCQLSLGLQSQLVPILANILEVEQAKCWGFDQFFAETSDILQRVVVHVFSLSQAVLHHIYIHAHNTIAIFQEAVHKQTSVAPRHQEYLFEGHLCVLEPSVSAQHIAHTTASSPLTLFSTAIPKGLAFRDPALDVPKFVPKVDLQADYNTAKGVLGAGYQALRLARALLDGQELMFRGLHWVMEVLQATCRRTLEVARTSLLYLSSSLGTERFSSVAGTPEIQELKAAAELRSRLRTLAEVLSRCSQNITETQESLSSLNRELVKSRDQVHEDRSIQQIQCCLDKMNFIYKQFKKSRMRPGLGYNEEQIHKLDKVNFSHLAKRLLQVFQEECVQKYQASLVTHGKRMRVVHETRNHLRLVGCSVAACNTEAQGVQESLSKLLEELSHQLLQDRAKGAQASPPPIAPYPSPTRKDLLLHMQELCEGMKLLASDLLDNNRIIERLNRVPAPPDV
The conditions noted are these: at 0.1 µM.

The target of experiment [11] is T4, Inhibitor of nuclear factor kappa-B kinase subunit epsilon (Homo sapiens). The conditions noted are these: at 1 µM.
Experiment [12] deals with T5, Serine/threonine-protein kinase Nek1 (Homo sapiens) (UniProt Q96PY6).
T5 sequence (whole entry): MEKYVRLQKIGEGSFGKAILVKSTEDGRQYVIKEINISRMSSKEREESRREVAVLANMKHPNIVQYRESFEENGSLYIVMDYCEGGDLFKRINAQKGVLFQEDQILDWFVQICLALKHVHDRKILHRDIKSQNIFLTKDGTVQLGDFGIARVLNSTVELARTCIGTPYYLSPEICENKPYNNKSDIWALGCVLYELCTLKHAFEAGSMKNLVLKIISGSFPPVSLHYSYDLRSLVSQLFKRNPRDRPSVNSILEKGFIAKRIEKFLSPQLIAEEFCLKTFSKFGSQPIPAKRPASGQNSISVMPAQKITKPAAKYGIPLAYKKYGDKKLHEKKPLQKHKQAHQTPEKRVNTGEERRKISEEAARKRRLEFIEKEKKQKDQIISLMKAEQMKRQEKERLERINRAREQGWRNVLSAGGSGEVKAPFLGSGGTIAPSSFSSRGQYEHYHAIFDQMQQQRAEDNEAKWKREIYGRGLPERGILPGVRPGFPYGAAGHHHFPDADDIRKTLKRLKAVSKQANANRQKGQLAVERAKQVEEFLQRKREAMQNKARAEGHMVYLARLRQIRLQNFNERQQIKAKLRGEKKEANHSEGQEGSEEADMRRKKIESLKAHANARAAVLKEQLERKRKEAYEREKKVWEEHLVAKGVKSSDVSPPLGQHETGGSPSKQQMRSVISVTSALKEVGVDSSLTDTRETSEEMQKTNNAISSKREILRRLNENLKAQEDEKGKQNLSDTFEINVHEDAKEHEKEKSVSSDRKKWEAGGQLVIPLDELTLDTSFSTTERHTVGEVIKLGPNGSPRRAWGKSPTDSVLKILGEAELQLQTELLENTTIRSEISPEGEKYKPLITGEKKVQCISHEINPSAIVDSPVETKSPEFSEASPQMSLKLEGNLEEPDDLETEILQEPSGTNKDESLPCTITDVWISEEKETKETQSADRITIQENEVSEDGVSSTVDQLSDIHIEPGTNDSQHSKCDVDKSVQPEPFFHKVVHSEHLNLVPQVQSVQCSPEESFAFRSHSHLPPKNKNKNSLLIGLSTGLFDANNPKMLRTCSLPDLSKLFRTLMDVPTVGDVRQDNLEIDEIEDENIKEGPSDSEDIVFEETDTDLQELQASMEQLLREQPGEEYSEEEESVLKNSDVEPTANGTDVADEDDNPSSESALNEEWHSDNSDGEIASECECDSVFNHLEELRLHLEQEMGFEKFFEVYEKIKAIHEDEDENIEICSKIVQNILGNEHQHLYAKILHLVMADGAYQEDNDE
The settings on record: at 0.1 µM.

Experiment [13] addresses T5, Serine/threonine-protein kinase Nek1 (Homo sapiens). The conditions noted are these: at 1 µM.
In experiment [14] the target is T6, Serine/threonine-protein kinase Nek2 (Homo sapiens) (UniProt P51955).
T6 sequence (whole entry): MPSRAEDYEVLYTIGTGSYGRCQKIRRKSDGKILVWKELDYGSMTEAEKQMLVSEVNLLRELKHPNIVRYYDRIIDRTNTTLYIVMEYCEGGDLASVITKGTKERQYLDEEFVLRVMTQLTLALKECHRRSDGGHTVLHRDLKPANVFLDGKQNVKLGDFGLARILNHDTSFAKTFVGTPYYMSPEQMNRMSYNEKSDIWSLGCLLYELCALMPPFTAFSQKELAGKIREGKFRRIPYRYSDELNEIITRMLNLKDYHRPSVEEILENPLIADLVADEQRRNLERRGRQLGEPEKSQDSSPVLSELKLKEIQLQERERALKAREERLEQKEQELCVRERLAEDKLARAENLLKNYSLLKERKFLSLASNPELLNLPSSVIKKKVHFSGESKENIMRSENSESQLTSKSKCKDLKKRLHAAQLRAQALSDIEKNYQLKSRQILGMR
The settings on record: at 0.1 µM.

The target in experiment [15] is T6, Serine/threonine-protein kinase Nek2 (Homo sapiens). The conditions noted are these: at 1 µM.
In experiment [16] the target is Serine/threonine-protein kinase Nek6 (Homo sapiens) (UniProt Q9HC98). The settings on record: at 0.1 µM.
Chain of Serine/threonine-protein kinase Nek6 (Homo sapiens) (Q9HC98 whole entry): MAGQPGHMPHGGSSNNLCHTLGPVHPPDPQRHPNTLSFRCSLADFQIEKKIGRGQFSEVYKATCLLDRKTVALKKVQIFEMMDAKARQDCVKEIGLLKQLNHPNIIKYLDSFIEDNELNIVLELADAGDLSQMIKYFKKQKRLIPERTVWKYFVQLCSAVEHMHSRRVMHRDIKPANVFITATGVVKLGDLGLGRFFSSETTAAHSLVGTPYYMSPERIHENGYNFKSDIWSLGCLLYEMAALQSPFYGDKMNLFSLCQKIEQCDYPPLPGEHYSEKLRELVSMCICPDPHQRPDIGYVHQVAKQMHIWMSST
Experiment [17] shares this target. The conditions noted are these: at 1 µM.
Experiment [18] concerns the target Serine/threonine-protein kinase Nek7 (Homo sapiens) (UniProt Q8TDX7). The settings on record: at 0.1 µM.
Experiment [19] has the same target. The conditions noted are these: at 1 µM.
Experiment [20] has as its target T7, Serine/threonine-protein kinase Nek9 (Homo sapiens) (UniProt Q8TD19).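 Note: reported value is the mean percent inhibition of NEK9.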
T7 sequence (whole entry): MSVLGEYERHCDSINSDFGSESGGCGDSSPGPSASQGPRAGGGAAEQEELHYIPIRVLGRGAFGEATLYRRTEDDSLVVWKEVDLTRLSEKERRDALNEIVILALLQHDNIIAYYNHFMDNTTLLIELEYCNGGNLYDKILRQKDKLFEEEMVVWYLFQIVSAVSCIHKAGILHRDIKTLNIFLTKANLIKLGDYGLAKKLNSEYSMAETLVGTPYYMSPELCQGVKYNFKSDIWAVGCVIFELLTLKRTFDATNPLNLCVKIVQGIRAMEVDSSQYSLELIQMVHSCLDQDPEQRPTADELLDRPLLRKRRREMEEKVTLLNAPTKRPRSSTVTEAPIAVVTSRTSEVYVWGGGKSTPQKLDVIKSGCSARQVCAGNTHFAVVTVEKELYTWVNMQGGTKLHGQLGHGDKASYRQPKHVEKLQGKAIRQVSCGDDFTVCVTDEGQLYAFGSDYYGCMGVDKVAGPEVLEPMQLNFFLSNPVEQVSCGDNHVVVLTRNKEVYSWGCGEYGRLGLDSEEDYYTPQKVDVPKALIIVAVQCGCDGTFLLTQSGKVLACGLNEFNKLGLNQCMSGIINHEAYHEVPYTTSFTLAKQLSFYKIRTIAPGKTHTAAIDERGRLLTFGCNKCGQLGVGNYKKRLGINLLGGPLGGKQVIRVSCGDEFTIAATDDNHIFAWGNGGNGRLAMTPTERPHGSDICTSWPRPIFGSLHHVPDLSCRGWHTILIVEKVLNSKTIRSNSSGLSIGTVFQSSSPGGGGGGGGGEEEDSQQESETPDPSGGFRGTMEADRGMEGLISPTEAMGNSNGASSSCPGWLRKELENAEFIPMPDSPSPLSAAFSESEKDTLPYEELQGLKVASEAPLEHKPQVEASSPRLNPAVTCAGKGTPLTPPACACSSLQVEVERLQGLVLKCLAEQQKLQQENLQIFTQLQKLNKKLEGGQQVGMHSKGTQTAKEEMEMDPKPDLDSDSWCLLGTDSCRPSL
The conditions noted are these: at 0.1 µM.

Chain of Serine/threonine-protein kinase Nek7 (Homo sapiens) (Q8TDX7 whole entry, looked up): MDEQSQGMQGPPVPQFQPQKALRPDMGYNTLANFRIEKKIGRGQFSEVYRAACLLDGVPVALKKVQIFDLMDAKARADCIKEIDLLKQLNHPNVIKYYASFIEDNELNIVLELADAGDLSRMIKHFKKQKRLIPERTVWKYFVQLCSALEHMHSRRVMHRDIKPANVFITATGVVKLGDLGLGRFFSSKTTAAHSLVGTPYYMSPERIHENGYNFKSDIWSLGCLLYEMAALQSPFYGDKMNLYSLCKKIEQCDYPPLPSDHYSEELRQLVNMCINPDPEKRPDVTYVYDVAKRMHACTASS
Chain of Sphingosine kinase 1 (Homo sapiens) (Q9NYA1 whole entry): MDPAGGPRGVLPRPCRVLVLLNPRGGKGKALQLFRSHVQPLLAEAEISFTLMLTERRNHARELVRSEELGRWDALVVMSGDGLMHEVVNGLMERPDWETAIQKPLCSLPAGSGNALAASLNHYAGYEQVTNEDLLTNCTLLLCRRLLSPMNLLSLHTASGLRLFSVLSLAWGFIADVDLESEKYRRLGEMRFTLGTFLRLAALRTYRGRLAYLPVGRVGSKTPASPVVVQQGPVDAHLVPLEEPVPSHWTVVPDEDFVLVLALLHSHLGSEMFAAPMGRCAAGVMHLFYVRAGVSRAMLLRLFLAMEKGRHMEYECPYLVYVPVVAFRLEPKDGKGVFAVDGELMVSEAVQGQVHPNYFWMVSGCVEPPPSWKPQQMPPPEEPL

Turning to `CCn1c(-c2nonc2N)nc2ccccc21`, the inhibition (as a rule, the drop in the measured response relative to a control, in per cent) in experiment [1] was 1.74%; in [2], 13.1%; in [3], -0.24%; in experiment [4], 0.89%; in [5] it was -1.31%; in experiment [6], -3.92%. The inhibition is -1.19% in [7]; 2.35% in experiment [8]; -1% in [9]; 2.9% in experiment [10]; 1.58% in [11]; 2.18% in experiment [12]. For the same compound, the inhibition amounted to 2.6% in [13]; 3.43% in experiment [14]; 4.15% in experiment [15]; 5.78% in experiment [16]; 0.38% in experiment [17]; 2.9% in experiment [18]. Besides, the inhibition worked out at 4.22% in [19] and 0.97% in experiment [20].
